# This is a sample that favours compounds with a hit; in the whole collection about 4.2% have one here.
# hgDAF12 agonist: hgDAF-12 agonism, primary luciferase screen; HEK293 GAL4-hgDAF12 UAS-luciferase reporter, agonist luminescence; normalized to butyrate control; activation, % at 6.8 µM; hit rate 1.8% among 370,000; AID 687014;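 active = activation above a cutoff set at the mean of all screened compounds plus 3 SD, cut at about 10% in these data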;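 note: 0% = DMSO wells and 100% = sodium butyrate wells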
# hcDAF-12 act: activates DAF-12 receptor from parasite H. contortus | hit rate 1.4% among 370,000 | HEK293 hcDAF-12 lit1-tk-luc reporter, luminescence; 0% DMSO, 100% Δ7-dafachronic acid | activation, % at 6.8 µM;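 active = activation above the mean of all tested compounds plus 3 SD, cut at about 5.5% in these data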;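 note: 100% = response to 3 µM Δ7-dafachronic acid high control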
# DAX1 inh: blocks DAX1 repression of SF-1 activated StAR promoter | inhibition, % at 6.8 µM | hit rate 1.1% among 370,000 | HEK293T StAR-luciferase reporter, SF-1/DAX-1 repression relief;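 active = inhibition above the mean over all tested compounds plus 3 SD, cut at about 3.6% in these data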;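 note: 0% = DAX-1 cells with DMSO and 100% = cells lacking DAX-1 with DMSO; higher inhibition means more luminescence from relief of DAX-1 repression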
# ssDAF12 agonist: S. stercoralis DAF-12 activation, primary screen; HEK293 ssDAF-12/GRIP1 lit1-tk-luc reporter, luminescence; % of 3 µM dafachronic acid response; AID 652126; hit rate 1% among 370,000; activation, % at 6.8 µM;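 active = activation above the mean over all tested compounds plus 3 SD, cut at about 0.9% in these data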;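 note: 0% = DMSO-only wells and 100% = 3 µM delta7-dafachronic acid wells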
# SMARCA2 activ: increases SMARCA2 function in MMTV reporter cells | MG213 cells, MMTV-luciferase reporter, dexamethasone, overnight | activation, % at 9.1 µM | hit rate 1% among 370,000 | AID 652017; in the data active = activation above about 7.8%;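 note: 0% = vehicle wells and 100% = reference activator wells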
# SMARCA2 conf: SMARCA2 activation, confirmation screen. hit rate 30% among 3,500. shares compounds with SMARCA2 activ. activation, % at 9.1 µM. AID 652260. MG213 cells, MMTV-luciferase with dexamethasone, luminescence, overnight; MG213 cells expressing E1A, Rb sequestered; DMSO wells 0%, reference activator 100%;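 active = activation above its plate's cutoff, the mean activation of tested wells plus 3 SD, cut at about 7.9% in these data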
# VP16 Luc act: activates GAL4-VP16 luciferase, flagging SMARCA2 activator hits; shares compounds with SMARCA2 activ; HEK293 GAL4-VP16 pG5luc reporter, luciferase luminescence; scaled: DMSO wells 0%, SAHA wells 100%; activation, % at 9.1 µM; hit rate 41% among 3,500; AID 686939;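 active = activation above the solvent-only control well mean plus 3 SD, averaged across control plates, cut at about 5.2% in these data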
# LXRb hcDAF ctr: LXR-beta agonism as hcDAF-12 counter-screen. shares compounds with hcDAF-12 act. HEK293 Gal4-LXR tk-luc reporter, luminescence, 24 h; normalized: DMSO 0%, positive control 100%. activation, % at 6.8 µM. 3,400 tested, under 10 active. AID 743027;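 active = mean percent activation of the reporter above a cutoff set as the average over tested compounds plus their standard deviation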
# Target sequence (P55055 whole entry, looked up, the tested form may be a part): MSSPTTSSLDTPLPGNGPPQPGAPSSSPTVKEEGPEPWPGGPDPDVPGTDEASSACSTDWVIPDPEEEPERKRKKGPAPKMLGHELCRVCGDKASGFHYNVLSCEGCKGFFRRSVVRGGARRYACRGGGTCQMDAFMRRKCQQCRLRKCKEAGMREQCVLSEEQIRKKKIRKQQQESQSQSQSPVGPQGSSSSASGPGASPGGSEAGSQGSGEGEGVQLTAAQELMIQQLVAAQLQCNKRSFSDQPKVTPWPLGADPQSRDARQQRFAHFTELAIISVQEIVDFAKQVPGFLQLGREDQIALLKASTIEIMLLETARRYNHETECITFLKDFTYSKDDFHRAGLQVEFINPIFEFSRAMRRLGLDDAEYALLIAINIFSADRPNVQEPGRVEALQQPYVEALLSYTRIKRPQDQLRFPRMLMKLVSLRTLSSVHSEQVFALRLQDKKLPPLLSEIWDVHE
# hcDAF12 conf: hcDAF-12 agonism, confirmation assay | HEK293 hcDAF-12 lit1-tk-luc reporter, luminescence; % of Δ7-dafachronic acid response | shares compounds with hcDAF-12 act | AID 743032 | hit rate 61% among 3,400 | activation, % at 6.8 µM;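 active = mean activation across triplicate tests above the threshold derived from the earlier primary screen, cut at about 5.5% in these data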;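 note: 0% = DMSO only wells and 100% = 3 µM Δ7-dafachronic acid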
# hgDAF12 conf: hgDAF-12 agonism, confirmation assay. HEK293 GAL4-hgDAF12 luciferase reporter, agonist mode; percent of butyrate response. shares compounds with hgDAF12 agonist. hit rate 80% among 3,300. activation, % at 6.8 µM;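 active = mean activation over triplicate wells above the hit cutoff derived from the earlier primary screen, cut at about 11% in these data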;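 note: 0% = DMSO low control and 100% = 2 mM sodium butyrate high control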
# LXRb DAF12 ctr: LXR-beta agonism as DAF-12 counter-screen; HEK293 Gal4-LXR luciferase reporter, 24 h; activation, % at 6.8 µM; AID 743051; 3,300 tested, under 10 active; shares compounds with hgDAF12 agonist;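 active = mean activation of the triplicate above a set limit carried over from the primary screen, none filed active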
# Numbers without * were called inactive; . = no result given.
SMILES,hgDAF12 agonist,hcDAF-12 act,DAX1 inh,ssDAF12 agonist,SMARCA2 activ,SMARCA2 conf,VP16 Luc act,hgDAF12 conf,LXRb DAF12 ctr,others
O=C(CSc1nnc(-c2ccco2)n1-c1ccc(Cl)cc1)Nc1ccccc1-c1ccccc1,-4,-1,-1,-2,-3,.,.,.,.,
CN(C(=O)[C@H]1O[C@@H](n2cnc3c(=O)[nH]c(N)nc32)[C@H](O)[C@@H]1O)C1CCCCC1,-1,0,0,0,-4,.,.,.,.,
O=C(Oc1c(CN2CCOCC2)cc(Cl)c2cccnc12)c1ccccc1,-2,-2,-1,-2,35*,11*,-2,.,.,
COc1ccc2nc(C)cc(Nc3ccc(N4CCN(C)CC4)cc3)c2c1,5,13*,0,0.9*,74*,133*,-1,.,.,LXRb hcDAF ctr=1;hcDAF12 conf=12*
O=C(NC(=S)Nc1ccccc1)c1ccc(Br)o1,17*,7.9*,2,-1,9.3*,13*,6.2*,13*,0,LXRb hcDAF ctr=1;hcDAF12 conf=7.6*
Cc1ccc(OCCn2c(CCNC(=O)C3CCCCC3)nc3ccccc32)cc1,1,-3,.,-2,.,.,.,.,.,
CSc1nsc(SCC(=O)Nc2ccc(C(C)=O)cc2)n1,14*,12*,2,1.0*,13*,5,10*,21*,1,
Cc1ccc(NC(=O)c2sc3nc(C)cc(C)c3c2N)cc1,12*,7.8*,2,0,9.9*,7,15*,.,.,LXRb hcDAF ctr=2;hcDAF12 conf=9.3*
O=C(c1cccs1)N1CCc2ccccc21,8,1,2,0,2,.,.,.,.,
OCC(Cc1ccccc1)Nc1c2ccccc2nc2ccccc12 (stereo unspecified),2,-1,0,-2,9.8*,5,2,.,.,
CCCC(CCC)=NNC(=O)c1ccccc1F,16*,2,3,0,8.2*,-1,1,4,0,
CN(c1ccccc1)S(=O)(=O)c1cccc(NC(=O)c2cc3ccccc3oc2=O)c1,16*,5,2,1,12*,-1,6.3*,10,0,
S=C(c1ccc(-c2ccc(Br)cc2)o1)N1CCCCC1,10,1,3,-1,8.1*,16*,8.3*,.,.,
O=c1c2ccccc2c(-c2ccccc2)nn1Cc1c(Cl)cccc1Cl,3,-1,0,-2,-1,.,.,.,.,
COc1ccc(-c2noc(C3CCCN(C(=O)Nc4ccc(Cl)cc4)C3)n2)cc1 (stereo unspecified),3,0,-1,-1,-1,.,.,.,.,
CCCCC(=O)Nc1ccc(C(=O)NNC(=O)c2ccc(C)c(Br)c2)cc1,0,-1,0,-1,-4,.,.,.,.,
Cc1ccc(OCC(=O)Nc2sc3c(c2C#N)CC(C)(C)NC3(C)C)cc1,-2,-1,1,-2,-4,.,.,.,.,
O=C(CCS(=O)(=O)c1cc2c(cc1Br)CCN2C(=O)C1CC1)N1CCN(c2ccccn2)CC1,5,0,-1,-1,0,.,.,.,.,
COC(=O)C1CN(Cc2ccccc2)CCS(=O)(=O)N1Cc1ccc(C(F)(F)F)cc1 (stereo unspecified),0,-1,-2,-2,-3,.,.,.,.,
C=CCn1c(COc2ccc(C)cc2)nnc1SCC(=O)c1ccc(-c2ccccc2)cc1,2,-2,-2,-1,-5,.,.,.,.,
N#C/C(=C/c1ccc(N2CCOCC2)o1)c1nc2ccccc2[nH]1,2,6.8*,2,1,9.7*,16*,17*,.,.,LXRb hcDAF ctr=2;hcDAF12 conf=8.1*
Cc1ccc(C=NNC(=O)CSc2nc3sc4c(c3c(=O)n2-c2ccccc2)CCCC4)s1,-2,-1,0,-1,-2,.,.,.,.,
O=c1[nH]c(-c2ccncc2)nc2ccccc12,3,1,0,0,0,.,.,.,.,
CCC(=O)Nc1cccc(NC(=S)NC(=O)c2cc3ccccc3o2)c1,16*,5,2,1,12*,-2,15*,22*,1,
CC(=O)c1ccc(NC(=S)NCCc2cccc(Cl)c2)cc1,17*,1,3,-1,8.0*,5,11*,12*,0,
SMILES,hgDAF12 agonist,hcDAF-12 act,DAX1 inh,ssDAF12 agonist,SMARCA2 activ,SMARCA2 conf,VP16 Luc act,hgDAF12 conf,LXRb DAF12 ctr,others
COc1c(C)cccc1C(=O)Nc1ccc(N2CCOCC2)c(Cl)c1,21*,4,3,1,8.5*,3,14*,15*,1,
C#CCN(C[C@H]1[C@H](OC(=O)Nc2c(C)noc2C)[C@H](OC(=O)Nc2c(C)noc2C)CN(C(=O)OC(C)C)N1C(=O)OC(C)C)S(=O)(=O)c1ccc(C)cc1,4,-1,0,0,-1,.,.,.,.,
Nc1nc(Nc2ccccc2F)sc1C(=O)c1ccccc1,19*,3,0,-1,8.2*,13*,6.9*,19*,1,
CCCCNc1ncnc2c1cnn2-c1ccc(Cl)cc1,16*,1,1,0,10*,5,9.8*,24*,1,
CCCCC[C@@H](C)N1C[C@@H](COCc2ccccc2)Oc2cc(N3CCC[C@@H]3COC)ccc2S1(=O)=O,5,3,1,0,-1,.,.,.,.,
CN1CCN(c2ccc(-c3cc(NC=O)c4ncc(-c5ccc(F)cc5)n4c3)cc2)CC1,17*,0,1,0,10*,14*,12*,8,0,
Cc1ccc2nc(-c3ccc(SCC(=O)N4CCc5ccccc54)nc3)[nH]c2c1,5,7.1*,1,0,9.1*,12*,13*,.,.,LXRb hcDAF ctr=1;hcDAF12 conf=6.4*
CCCCNC(=O)C1C(c2ccc(C(F)(F)F)cc2)=Nc2ccccc2N1C(=O)c1ccc2nc(C)[nH]c2c1 (stereo unspecified),5,1,2,0,0,.,.,.,.,
COc1cc(NC2c3ccccc3C(=O)N2c2cc(C)ccn2)cc(OC)c1OC (stereo unspecified),-4,-2,0,-1,2,.,.,.,.,
Cc1ccccc1N1CCN(C2CCCN(C(=O)c3cc[n+]([O-])cc3)C2)CC1 (stereo unspecified),4,-1,-1,-1,2,.,.,.,.,
CC1CCc2c(sc(NC(=O)C3CCCO3)c2C#N)C1 (stereo unspecified),20*,1,3,-1,14*,4,12*,10*,1,
O=C1CCc2cc(S(=O)(=O)Nc3ccccc3Cl)ccc2N1,0,-1,2,-1,-2,.,.,.,.,
